Reference: the supplement of paper PMC9399229
Where a name gives a salt, the structure may show the parent alone. In all, about 1,900 compounds were measured (“relative cell viability (CellTiter-Glo), compound plus cabozantinib, relative to the cabozantinib arm (arm median 1.05; reference not stated)”: median about 1.1, lowest 2% from about 0.15 on). The entries come from a sample that favours the lowest values as a whole.

Each compound was assayed on Hep3B (assay: relative cell viability (CellTiter-Glo), compound plus cabozantinib, relative to the cabozantinib arm (arm median 1.05; reference not stated) (fraction); higher = more viable cells (less growth inhibition)). Settings: cabozantinib 2 µM; 4 days.

Row | Structure (SMILES) | relative cell viability
1 | CC(C)=CCC[C@]1(C)C=Cc2c(O)c3c(c(CC=C(C)C)c2O1)O[C@]12C(=C[C@@H]4C[C@H]1C(C)(C)O[C@@]2(C/C=C(/C)C(=O)O)C4=O)C3=O [Gambogic Acid] | 0.118
2 | Cc1sc2c(c1C)C(c1ccc(Cl)cc1)=N[C@@H](CC(=O)Nc1ccc(O)cc1)c1nnc(C)n1-2 | 0.454
3 | CCc1c(C(=O)C(N)=O)c2c(OCC(=O)O)cccc2n1Cc1ccccc1 | 1.05
4 | CC(=O)O[C@H]1C[C@@H]2CC[C@@H]3[C@H](CC[C@@]4(C)[C@H]3C[C@H]([N+]3(C)CCCCC3)[C@@H]4OC(C)=O)[C@@]2(C)C[C@@H]1[N+]1(C)CCCCC1 [Pancuronium dibromide] | 1.06
5 | Cc1ccc(-n2nccn2)c(C(=O)N2CCN(c3nc4cc(Cl)ccc4o3)CC[C@H]2C)c1 [Suvorexant (MK-4305)] | 0.987
6 | C[C@H]1CCC/C=C/[C@@H]2C[C@H](O)C[C@H]2[C@H](O)/C=C/C(=O)O1 [Brefeldin A] | 0.105
7 | NCC(=O)O.[C-]#[O+].[C-]#[O+].[C-]#[O+].[Cl][Ru] | 0.978
8 | Cc1cc2c(C(C)C)c(O)c(O)c(C=O)c2c(O)c1-c1c(C)cc2c(C(C)C)c(O)c(O)c(C=O)c2c1O [Gossypol] | 1.15
9 | CCC1(c2cccc(O)c2)CCCCN(C)C1 (stereo not given) [Meptazinol HCl] | 1.13
10 | c1ccc2c(c1)Nc1ccccc1S2 [Phenothiazine] | 1.17
11 | CC(=O)Nc1ccc(Cc2ccc(NC(C)=O)cc2)cc1 | 1.07
12 | O=C(NCC1CCOCC1)c1cnc(Nc2ccc(Cl)cc2Cl)nc1C(F)(F)F | 1.02
13 | C#C[C@]1(O)C=C[C@H]2[C@@H]3CCC4=CC(=O)CC[C@@H]4[C@H]3CC[C@@]21CC [Gestodene] | 0.965
14 | CC1(C)CC(O)CC(C)(C)N1[O] [Tempol] | 1.03
15 | C[C@@H]1O[C@@H](O[C@H]2C[C@@H](O)[C@]3(CO)[C@H]4[C@H](O)C[C@]5(C)[C@@H](C6=CC(=O)OC6)CC[C@]5(O)[C@@H]4CC[C@]3(O)C2)[C@H](O)[C@H](O)[C@H]1O [Ouabain] | 0.105
16 | CN(C)CCc1ccc(O)cc1 [Hordenine] | 1.11
17 | CCC1=C[C@H]2CN3CCc4c([nH]c5ccccc45)[C@](C(=O)OC)(C2)[C@H]13 [Catharanthine] | 1.06
18 | [O-][n+]1ccccc1[S-].[O-][n+]1ccccc1[S-].[Zn+2] [Zinc Pyrithione] | 0.0184
19 | CN(C)Cc1c[nH]c2ccccc12 [Gramine] | 1.06
20 | CN1[C@@H]2CC[C@H]1C[C@@H](OC(=O)[C@H](CO)c1ccccc1)C2 [Hyoscyamine] | 1.1
